Read-out in assay [1]: Human Leukocyte Antigen - DR isotype (HLADR), HLA-DRA (gene 3122)
Put plainly: BSK_3C_HLADR: BioMAP Diversity Plus: 3C Assay for Human Leukocyte Antigen - DR isotype (HLADR) Biomarker Activity (AID 2283019). The following applies: primary human endothelial cells (HUVEC); actives raise or lower the signal. The method in brief:
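Primary human umbilical vein endothelial cells (3C system) were dosed with compound and cell-surface HLA-DR was quantified by ELISA at 24 h. Activity was fitted bidirectionally against DMSO as negative control and baseline.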

Read-out in assay [2]: Interleukin-8 (IL8), CXCL8 (gene 3576)
Put plainly: BSK_3C_IL8: BioMAP Diversity Plus: 3C Assay for Interleukin-8 (IL8) Biomarker Activity (AID 2283020). The note with it: primary human endothelial cells (HUVEC); actives raise or lower the signal. An outline of the steps: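 IL-8 was measured by ELISA in HUVEC cultures 24 h after chemical dosing, with gain or loss of signal fitted relative to DMSO. Parallel SRB total-protein staining tracked overt cytotoxicity.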

Read-out in assay [3]: Monokine induced gamma interferon (MIG), CXCL9 (gene 4283)
Put plainly: BSK_3C_MIG: BioMAP Diversity Plus: 3C Assay for Monokine induced gamma interferon (MIG) Biomarker Activity (AID 2283021). The note with it: primary human endothelial cells (HUVEC); actives raise or lower the signal. An outline of the steps: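 ELISA measurement of MIG in human umbilical vein endothelial cells 24 h after treatment. Cytotoxicity tracked by SRB staining in parallel cultures; gain or loss of signal fitted relative to DMSO.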

Assay [4] can be described thus: BSK_3C_SRB: Viability Assessment in the BioMAP Diversity Plus: 3C Assay (AID 2283023).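 Note: fitted both ways against DMSO so a hit may be signal rise or drop.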 The following applies: primary human endothelial cells (HUVEC). The method in brief: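 Primary human umbilical vein endothelial cells in the 3C system were read 24 h after compound dosing. Total protein was stained with 0.1% sulforhodamine B after 10% TCA fixation and read at 560 nm, with bidirectional fitting against DMSO as baseline.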

Read-out in assay [5]: Matrix Metallopeptidase 1 (MMP1), MMP1 (gene 4312)
The experiment in a line: BSK_BE3C_MMP1: BioMAP Diversity Plus: BE3C Assay for Matrix Metallopeptidase 1 (MMP1) Biomarker Activity (AID 2283024). The note with it: primary human bronchial epithelial cells; actives raise or lower the signal. An outline of the steps:
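ELISA measurement of MMP-1 after 24 h compound exposure of primary human bronchial epithelial cells. Changes in either direction fitted relative to DMSO; parallel SRB staining checked overt cytotoxicity.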

Assay [6] is described as follows: BSK_3C_Vis: BioMAP Diversity Plus: 3C Assay for Morphology Visualization (AID 2283025).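 For AC50: light microscopy image of cell morphology used as background control.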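 Note: fitted both ways so gain or loss versus DMSO counts.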 The following applies: primary human endothelial cells (HUVEC). An outline of the steps:
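Light-microscopy visualization of HUVEC cultures at 24 h post-treatment, with DMSO as baseline for bidirectional fitting.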

Read-out in assay [7]: Pselectin, SELP (gene 6403)
Put plainly: BSK_4H_Pselectin: BioMAP Diversity Plus: 4H Assay for Pselectin Biomarker Activity (AID 2283026). The following applies: primary human endothelial cells (HUVEC); actives raise or lower the signal. An outline of the steps:
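ELISA of surface P-selectin on HUVEC, 24 h after dosing, with parallel SRB staining (0.1% after 10% TCA fixation, 560 nm) for overt cytotoxicity. Activity fitted in both directions relative to DMSO.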

A short description of assay [8]: BSK_4H_SRB: Viability Assessment in the BioMAP Diversity Plus: 4H Assay (AID 2283027).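 For AC50: curves fitted both ways versus DMSO so AC50 may be loss or gain.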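 Note: cells exposed to compound for 24 h before staining.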 The following applies: primary human endothelial cells (HUVEC). An outline of the steps:
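Cytotoxicity read-out in primary human endothelial cells: after 24 h compound exposure, cells were TCA-fixed (10%), stained with 0.1% SRB and absorbance taken at 560 nm. Values fitted in both directions relative to DMSO.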

Assay [9] can be described thus: BSK_BE3C_SRB: Viability Assessment in the BioMAP Diversity Plus: BE3C Assay (AID 2283028).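 For AC50: fitted both ways so AC50 may mark signal gain or loss versus DMSO.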 The following applies: primary human bronchial epithelial cells. An outline of the steps:
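Human primary bronchial epithelial cells were exposed to test chemicals for 24 h. Total protein in parallel cultures was then measured by staining with 0.1% sulforhodamine B after 10% TCA fixation, with absorbance read at 560 nm. Activity was fitted bidirectionally against DMSO.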

Read-out in assay [10]: Thrombomodulin, THBD (gene 7056)
Put plainly: BSK_3C_Thrombomodulin: BioMAP Diversity Plus: 3C Assay for Thrombomodulin Biomarker Activity (AID 2283029). The following applies: primary human endothelial cells (HUVEC); actives raise or lower the signal. An outline of the steps:
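ELISA measurement of thrombomodulin on HUVEC surface 24 h after chemical dosing; activity fitted in both directions relative to DMSO vehicle.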

Read-out in assay [11]: Urokinase-type plasminogen activator receptor (uPAR), PLAUR (gene 5329)
Put plainly: BSK_4H_uPAR: BioMAP Diversity Plus: 4H Assay for Urokinase-type plasminogen activator receptor (uPAR) Biomarker Activity (AID 2283030). The following applies: primary human endothelial cells (HUVEC); actives raise or lower the signal. The method in brief:
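Primary human umbilical vein endothelial cells were exposed to chemical for 24 h before cell-surface uPAR was quantified by ELISA. Activity was fitted bidirectionally against the DMSO negative control baseline.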

Read-out in assay [12]: Vascular endothelial growth factor receptor 2 (Homo sapiens) (UniProt P35968)
Put plainly: BSK_4H_VEGFRII: BioMAP Diversity Plus: 4H Assay for Vascular endothelial growth factor receptor 2 (VEGFR2) Biomarker Activity (AID 2283031). The note with it: primary human endothelial cells (HUVEC); actives raise or lower the signal. An outline of the steps: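 Primary human umbilical vein endothelial cells in the BioMAP 4H system were dosed with test chemical, and 24 h later VEGFRII was measured by ELISA. Activity was fitted bidirectionally against DMSO as negative control and baseline.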

Read-out in assay [13]: Human Leukocyte Antigen - DR isotype (HLADR), HLA-DRA (gene 3122)
The experiment in a line: BSK_BE3C_HLADR: BioMAP Diversity Plus: BE3C Assay for Human Leukocyte Antigen - DR isotype (HLADR) Biomarker Activity (AID 2283032). The note with it: primary human bronchial epithelial cells; actives raise or lower the signal. An outline of the steps: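 Cell-surface HLA-DR ELISA readout at 24 h after dosing in the BE3C primary human lung bronchial epithelial system; gain or loss of signal against DMSO, with parallel sulforhodamine B staining of total protein for overt cytotoxicity.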

Read-out in assay [14]: Interferon-gamma inducible Protein 10 (IP10), CXCL10 (gene 3627)
Put plainly: BSK_BE3C_IP10: BioMAP Diversity Plus: BE3C Assay for Interferon-gamma inducible Protein 10 (IP10) Biomarker Activity (AID 2283034). The following applies: primary human bronchial epithelial cells; actives raise or lower the signal. An outline of the steps: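 IP-10 quantified by ELISA in human primary bronchial epithelial cell cultures at 24 hours post-dosing. Gain or loss of signal fitted relative to DMSO; parallel SRB staining assessed overt cytotoxicity.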

Read-out in assay [15]: Monokine induced gamma interferon (MIG), CXCL9 (gene 4283)
The experiment in a line: BSK_BE3C_MIG: BioMAP Diversity Plus: BE3C Assay for Monokine induced gamma interferon (MIG) Biomarker Activity (AID 2283035). The following applies: primary human bronchial epithelial cells; actives raise or lower the signal. An outline of the steps:
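ELISA quantified MIG after 24 h exposure of primary bronchial epithelial cultures, analysed in both directions relative to DMSO. Cytotoxicity tracked in parallel cultures by sulforhodamine B staining.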

Read-out in assay [16]: Transforming growth factor beta 1 (TGFb1), TGFB1 (gene 7040)
Put plainly: BSK_BE3C_TGFb1: BioMAP Diversity Plus: BE3C Assay for Transforming growth factor beta 1 (TGFb1) Biomarker Activity (AID 2283036;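 note: TGF-b1 protein level measured by ELISA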). The note with it: primary human bronchial epithelial cells; actives raise or lower the signal. The method in brief:
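ELISA readout of TGF-b1 from human lung bronchial epithelial primary cells, taken 24 h post-treatment. Gain or loss of signal fitted relative to DMSO baseline, with parallel SRB staining for overt cytotoxicity.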

Read-out in assay [17]: Plasminogen activator inhibitor-1 (PAI1), SERPINE1 (gene 5054)
The experiment in a line: BSK_BE3C_PAI1: BioMAP Diversity Plus: BE3C Assay for Plasminogen activator inhibitor-1 (PAI1) Biomarker Activity (AID 2283037). The following applies: primary human bronchial epithelial cells; actives raise or lower the signal. The method in brief:
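PAI-1 was measured by ELISA in human primary bronchial epithelial cultures 24 h after chemical dosing, with cytotoxicity checked by SRB total-protein staining in parallel cultures. Activity was fitted in both directions relative to DMSO.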

Read-out in assay [18]: urokinase plasminogen activator (uPA), PLAU (gene 5328)
The experiment in a line: BSK_BE3C_uPA: BioMAP Diversity Plus: BE3C Assay for urokinase plasminogen activator (uPA) Biomarker Activity (AID 2283038).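 Note: uPA protein level quantified by ELISA in cell cultures; uPA read one day after compound addition.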 The note with it: primary human bronchial epithelial cells; actives raise or lower the signal. The method in brief: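 Human primary bronchial epithelial cells were exposed to chemical for 24 h, then uPA levels were measured by ELISA. Responses were fitted bidirectionally against DMSO as negative control and baseline. Parallel SRB staining of total protein gauged overt cytotoxicity.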

Read-out in assay [19]: Urokinase-type plasminogen activator receptor (uPAR), PLAUR (gene 5329)
Put plainly: BSK_BE3C_uPAR: BioMAP Diversity Plus: BE3C Assay for Urokinase-type plasminogen activator receptor (uPAR) Biomarker Activity (AID 2283039).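 For outcome: cells exposed to compound for one day before measurement.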 The following applies: primary human bronchial epithelial cells; actives raise or lower the signal. The method in brief: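 uPAR levels were measured by ELISA after 24 h compound treatment of primary human bronchial epithelial cells, fitted in both directions relative to DMSO. Parallel SRB staining served as the cytotoxicity read-out.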

Read-out in assay [20]: Vascular cell adhesion molecule 1 (VCAM1), VCAM1 (gene 7412)
Put plainly: BSK_4H_VCAM1: BioMAP Diversity Plus: 4H Assay for Vascular cell adhesion molecule 1 (VCAM1) Biomarker Activity (AID 2283033). The note with it: primary human endothelial cells (HUVEC); actives raise or lower the signal. An outline of the steps: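 VCAM-1 ELISA read 24 h after chemical dosing of HUVEC in the BioMAP 4H system, with gain or loss of signal fitted relative to DMSO. Parallel SRB staining (560 nm) checked overt cytotoxicity.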

The source made the active and inactive calls. Rule for the calls: active = hit-call score of the fitted dose curve at least 0.9, where 1 is the maximum; inactive = score below 0.9.

Consider `CNC(=O)N(C)c1nnc(C(C)(C)C)s1`, for which the outcome in assay [1], in assay [2], in [3], in assay [4], in assay [5] and in [6] was inactive. The result in assay [7], in [8], in [9], in [10], in assay [11] and in assay [12] was inactive. In addition, the outcome in assay [13], in assay [14], in assay [15], in [16], in assay [17] and in [18] was inactive. Further, the result in assay [19] was inactive.

As a reminder, the AC50 is the concentration giving half of the maximal activity seen. Turning to `Cc1cc(C)nc(Nc2ccccc2)n1`, the AC50 in assay [1] was 16.6 µM (active). The outcome in assay [2], in assay [3], in assay [4], in assay [5], in assay [6] and in assay [7] was inactive. The result in [8], in assay [9], in assay [10], in assay [11], in assay [13] and in assay [14] was inactive. Besides, the outcome in assay [15], in assay [16], in assay [17], in [18] and in assay [19] was inactive.

In the case of `CCOP(=O)(OCC)Oc1nc(Cl)c(Cl)cc1Cl`, the concentration at half-maximal activity (AC50) in [1] is 24.6 µM (active); in assay [2], 20 µM (active); in assay [4], 28.8 µM (active); in [6], 16.3 µM (active); in [7], 18.5 µM (active); in [8], 12.4 µM (active). The AC50 is 4.23 µM (active) in assay [9]; 12 µM (active) in assay [11]; 26.7 µM (active) in [20]; 23.9 µM (active) in assay [14]; 9.84 µM (active) in [19]. Further, the result in [3], in assay [5], in assay [10], in assay [12], in assay [13] and in assay [15] was inactive. Besides, the result in assay [16], in assay [17] and in [18] was inactive.

Turning to `C=CCOC(=O)C(C)(C)OC(=O)c1cc(-n2c(=O)cc(C(F)(F)F)n(C)c2=O)ccc1Cl`, the AC50 was 14.7 µM (active) in assay [1] and 6.97 µM (active) in assay [11]. Also, the result in assay [2], in [3], in assay [4], in assay [5], in [6] and in assay [7] was inactive. The result in assay [8], in assay [9], in assay [10], in assay [12], in [13] and in [14] was inactive. Moreover, the outcome in assay [15], in assay [16], in [17], in [18] and in [19] was inactive.

Consider `O=c1n(Cl)c(=O)n(Cl)c(=O)n1Cl`, for which the AC50 in assay [1] was 3.97 µM (active). The outcome in [2], in assay [3], in assay [4], in assay [5], in [6] and in assay [7] was inactive. The outcome in assay [8], in [9], in assay [10], in assay [11], in assay [13] and in assay [14] was inactive. Also, the outcome in [15], in [16], in assay [17], in assay [18] and in [19] was inactive.

With `CSC(=O)c1c(C(F)F)nc(C(F)(F)F)c(C(=O)SC)c1CC(C)C`, the AC50 was 31.1 µM (active) in assay [1]; 32.4 µM (active) in assay [2]; 14.6 µM (active) in assay [4]; 6.22 µM (active) in assay [5]; 13.7 µM (active) in [6]; 15 µM (active) in assay [7]. Moreover, the AC50 in [8] is 25.7 µM (active); in [9], 16.8 µM (active). Also, the outcome in assay [3], in [10], in assay [13], in assay [14], in assay [15] and in assay [16] was inactive. For the same compound, the result in assay [17], in assay [18] and in [19] was inactive.

(Values after PubChem BioAssay (EPA / NIEHS).)
